Compound activity: PubChem BioAssay, several laboratories
Yp Topo-I inh – Y. pestis Topo-I inhibition via cleavage products; Y. pestis Topo-I cleavage product accumulation, plate reader; activity, % at 10 µM; actives 0.064% (n = 360,000); AID 504884; in the data active means activity above about 50%, passing the limit was not always enough
BioA inh – blocks M. tuberculosis BioA enzyme activity; purified M. tuberculosis BioA enzyme, plate reader; inhibition, % at 9.99 µM; actives 0.096% (n = 360,000); in the data active means inhibition above about 40%
BH1578 lux ind – quorum light induction in luxS cqsA deficient V. cholerae; actives 0.16% (n = 350,000); AID 588436; V. cholerae BH1578 lux reporter, luminescence, 6 h; activation, % at 18.7 µM; in the data active means activation mostly above about 9.7%, no sharp cut-off
DUSP3 inh – DUSP3 (human) phosphatase inhibition; recombinant VHR phosphatase, pNPP absorbance; inhibition, % at 13.3 µM; actives 0.52% (n = 290,000); in the data active means inhibition above about 50%
TcdB inh – blocks C. difficile toxin B glycohydrolase activity; inhibition, % at 9.99 µM; actives 0.24% (n = 350,000); TcdB glycohydrolase enzymatic assay, plate reader; P18177; in the data active means inhibition above about 10%
Starred values were filed as active, the others as inactive; i = inactive; / = not tested or not shown; ! = a repeat was not active. Sampled rows, rich in hits. Any-hit rate of the full collection: about 0.73%.

SMILES | Yp Topo-I inh | BioA inh | BH1578 lux ind | DUSP3 inh | TcdB inh
NCC[C@@H]1CC[C@H](NC(=O)c2ccccc2F)[C@H](CO)O1 | / | -4 | / | / | -1
C[C@@H]1CN([C@H](C)CO)C(=O)Cc2cc(NC(=O)Cc3ccccc3)ccc2O[C@H]1CN(C)Cc1ccc(Cl)c(Cl)c1 | / | -1 | / | / | 0
CC(=O)N(C)C[C@@H]1Oc2cc(-c3cccc(C#N)c3)ccc2S(=O)(=O)N([C@H](C)CO)C[C@@H]1C | / | 4 | / | / | 1
Cc1cccc(NC(=O)c2ccc(N3CCCCC3)c([N+](=O)[O-])c2)n1 | 1 | / | -1 | 15 | /
COc1ccc(CNC(=O)c2cccs2)cc1 | 1 | 3 | i | 3 | /
C=CCn1c(SCCN2C(=O)c3ccccc3C2=O)nc2scc(-c3ccc(F)cc3)c2c1=O | 6 | / | 1 | / | 1
COc1ccc(C(NC(C)=O)c2cc(Cl)c3cccnc3c2O)cc1 (stereo not drawn) | -8 | -5 | 0 | 4 | 11*
Cc1noc(C)c1NC(=O)Nc1ccc2c(c1)CC(=O)N([C@H](C)CO)C[C@H](C)[C@H](CN(C)Cc1ccccc1)O2 | / | -1 | / | / | 0
Nc1ccc2c(c1)C/C(=C/c1ccco1)C2=O | -20 | / | 0 | 72* | /
CNC[C@@H]1OCCCC[C@H](C)Oc2ccc(NC(=O)CCC(F)(F)F)cc2C(=O)N([C@H](C)CO)C[C@H]1C | / | -3 | / | / | 1
Nc1cc(=O)[nH]c(SCC(=O)Nc2cccnc2Cl)n1 | -13 | 0 | 0 | 12 | 1
O=C(C[C@@H]1C[C@H]2c3cc(NC(=O)Nc4ccccc4)ccc3O[C@H]2[C@H](CO)O1)NCc1ccccc1 | / | 0 | / | / | 12*
Cc1c(N2C(=O)SC(CC(=O)O)C2=O)c(=O)n(-c2ccccc2)n1C (stereo not drawn) | 4 | 0 | 36* | 0 | /
CCOC(=O)C1=C(C)N(CCCCCC(=O)O)C(=O)NC1c1ccc([N+](=O)[O-])cc1 (stereo not drawn) | 1 | -1 | i | 52* | 1
CSc1ncccc1C(=O)NC1CCCCCCC1 | 0 | 0 | i | 5 | 1
CO[C@@H]1CN(C)C(=O)c2ccc(NC(=O)C3CCC3)cc2OC[C@@H](C)N(C(=O)CN(C)C)C[C@@H]1C | / | -4 | / | / | /
O=C(Cn1ncc2c([nH]c3ccccc32)c1=O)N1CCN(c2ccccc2F)CC1 | 3 | -1 | 0 | -12 | 1
CCn1c(O)c(N=NC(=O)CNC(=O)Cc2ccccc2)c2ccccc21 | -5 | 0 | 0 | -24 | 1
C[C@@H]1CCCCO[C@H](CN(C)S(=O)(=O)c2cn(C)cn2)[C@@H](C)CN([C@H](C)CO)C(=O)c2cc(NC(=O)Nc3ccc(C(F)(F)F)cc3)ccc2O1 | / | -3 | / | / | /
COc1ccc(NC(=O)NNC(=O)c2cc3occc3n2C)c(OC)c1 | -3 | 0 | 0 | 51* | -1
O=C1Nc2ccc(Br)cc2C1Cc1ccccc1F (stereo not drawn) | 5 | 1 | 0 | 12 | 28*
CCCn1c(O)c(N=NC(=O)CNC(=O)Cc2ccc(OC)cc2)c2ccccc21 | 17 | -1 | 439* | 1 | 4
COc1ccccc1-n1c(N)c(C(N)=O)sc1=S | -2 | -1 | i | 52* | /
COc1ccc(CC(=O)C2C(=O)N(C)c3ccccc32)cc1OC (stereo not drawn) | 6 | / | -1 | / | 11*
COc1ccc(N(CC(=O)N/N=C/c2cccnc2)S(=O)(=O)c2ccc(C)cc2)cc1OC | 21 | 10 | -2 | 16 | 1
SMILES | Yp Topo-I inh | BioA inh | BH1578 lux ind | DUSP3 inh | TcdB inh
COc1ccc(CNC(=O)c2cc(-c3ccncc3)nc3c(C)cc(C)cc23)cc1OC | -1 | / | -2 | 57* | 1
NS(=O)(=O)c1ccc(NC(=S)NCc2ccc3c(c2)OCO3)cc1 | -5 | / | 0 | 7 | 12*
O=C(c1cccc(F)c1)N1CC[C@H]2[C@H](CO)Nc3ccc(-c4ccccc4)cc3[C@H]21 | / | / | / | / | 0
C[C@H](NC(=O)C[C@H]1CC[C@@H](NC(=O)Cc2ccccn2)[C@@H](CO)O1)c1ccccc1 | / | -4 | / | / | -1
CC12CCC(=O)N1C(C(=O)Oc1cccc(F)c1)CS2 (stereo not drawn) | 3 | 0 | -1 | / | 1
COc1ccc(S(=O)(=O)N(C)C[C@H]2Oc3ccc(NC(=O)CCCCCC(=O)Nc4ccccc4N)cc3C(=O)N([C@@H](C)CO)C[C@@H]2C)cc1 | / | / | / | / | -1
C[C@@H]1CCCCO[C@@H](CN(C)CC2CCCCC2)[C@@H](C)CN([C@H](C)CO)C(=O)c2cc(NC(=O)Nc3ccc(F)cc3)ccc2O1 | / | -2 | / | / | 0
CC(=O)N/C(=C\c1ccccc1)C(=O)Nc1ccc(O)cc1 | -4 | / | 1 | 13 | 13*
O=C(c1cccnc1)N1C[C@H]2[C@@H](c3ccccc31)[C@H](CO)N2CC1CCCC1 | / | -4 | / | / | 0
Nc1ccc2c(c1)[nH]c(=O)c1cc(N)ccc12 | -7 | 2 | i | / | 21*
C[C@@H]1CN(c2c(F)c(F)c3c(=O)c(C(=O)O)cn(C4CC4)c3c2F)C[C@H](C)N1 | -9 | 2 | -1 | 58* | 1
CCCn1nnnc1NCc1cc(Br)ccc1OC | -9 | 2 | 0 | -31 | 2
CCCN1C[C@@H](C)[C@@H](OC)CN(C)C(=O)c2cc(NC(=O)COC)ccc2OC[C@H]1C | / | 0 | / | / | /
COc1ccc(-c2nc(CN3CCN(Cc4cccc(F)c4)CC3)c(C)o2)cc1 | 55* | 4 | -1 | 6 | 1
Cc1ccc(S(=O)(=O)N2CCC(C(=O)OCC(=O)NCCc3ccccc3)CC2)cc1C | 11 | / | 1 | / | 16*
Cn1c(O)c(N=NC(=O)CNC(=O)c2ccccc2)c2ccccc21 | 2 | -2 | -1 | 53* | 1
CN(C)S(=O)(=O)c1ccc(NC(=O)c2cc3ccccc3o2)cc1 | 0 | 44* | i | 26 | /
O=C(NC1Cc2ccccc2C1)[C@@H]1[C@@H](CO)[C@@H]2Cn3c(cccc3=O)[C@H]1N2Cc1ccccc1F | / | 10 | / | / | /
COc1cccc(NC(=O)N[C@H]2C=C[C@H](CC(=O)N3CCCCC3)O[C@H]2CO)c1 | / | -2 | / | / | -1
CCCC(=O)Nc1ccc2c(c1)OC[C@H](C)N(CC1CCCC1)C[C@H](C)[C@@H](OC)CN(C)C2=O | / | -3 | / | / | 30*
CC(C)NC(=O)N(C)C[C@H]1Oc2ncc(C#CCC3CCCC3)cc2C(=O)N([C@@H](C)CO)C[C@H]1C | / | 1 | / | / | 0
Cc1ccc(C(=O)NNC(=O)CSc2nnc3c(n2)[nH]c2ccc(F)cc23)cc1 | 2 | -1 | / | 57* | /
O=C(O)C(Cc1c[nH]c2ccccc12)N1C(=O)c2ccccc2C1=O (stereo not drawn) | 7 | / | i | 52*! | -1
CSc1nc2ncnc(N)c2[nH]1 | 5 | -1 | -1 | 5 | 0
